# LEDGF integ inh – blocks HIV-1 LEDGF/p75-dependent DNA integration; 0.64% of 370,000 active; inhibition, % at 3.7 µM; AID 743269; TR-FRET IN-LEDGF/p75 DNA integration, Eu/Cy5;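 active = inhibition above the screen-wide mean plus 3 SD, cut at about 13% in these data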;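 also: signal is the Cy5 over europium emission ratio at 671 and 618 nm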
# Rin1-Abl PPI inh – human Rin1-Abl interaction inhibition; P00519+Q13671; TR-FRET Rin1/Abl binding, biochemical; inhibition, % at 7.35 µM; 0.4% of 360,000 active; in the data active = inhibition above about 5%, passing the limit was not always enough
# proKLK7 act – proKLK7 (human) activation, primary screen; 0.9% of 370,000 active; P49862; activation, % at 7 µM; purified proKLK7, EDANS-DABCYL substrate fluorescence; 100% is mature enzyme control, 0% vehicle;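 active = activation above the mean of all tested compounds plus 3 SD, computed per campaign excluding outliers beyond control limits, cut at about 13% in these data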
# MBD2 inh – MBD2-methylated oligo binding inhibition. TR-FRET, MBD2 binding to methylated oligonucleotide. inhibition, % at 4.4 µM. 0.31% of 370,000 active; in the data active = inhibition above about 13%
# Neddylation inh – blocks human cullin neddylation | P61081+Q13564 | TR-FRET cullin neddylation, biochemical | calls only at 25 µM | 0.58% of 360,000 active | AID 651699; in the data active = inhibition above about 36%
# UHRF1 MBD2 ctr – blocks human UHRF1 binding to methylated DNA | UHRF1 binding to methylated oligo, TR-FRET | inhibition, % at 4.4 µM | 0.75% of 370,000 active; in the data active = inhibition above about 21%;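 also: UHRF1 SRA domain binding a hemimethylated CpG hairpin DNA probe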
# A number is an active result; i = inactive; nt = no result given; + = active, no number. Hits are enriched below; roughly 3.1% of the tested compounds scored in any of these assays.
SMILES,LEDGF integ inh,Rin1-Abl PPI inh,proKLK7 act,MBD2 inh,Neddylation inh,UHRF1 MBD2 ctr
NC(=O)c1c(NC(=O)CSc2nnc(Cc3ccccc3)n2Cc2ccco2)sc2c1CCC2,i,i,i,i,i,i
CCCNc1nc(Cl)nc(Nc2ccc(Cl)cc2)n1,i,i,i,i,i,i
O=C(Nc1ccnn1C1CCN(C(=O)c2ccccc2C(F)(F)F)CC1)C1CC1,14,i,i,i,i,i
CCOC(=O)C1(CC/C(C)=N\NC(N)=O)CC(C)OC1=O (stereo not drawn),i,i,i,i,i,20.9
COC(=O)c1cc2c(c3c4cc(C)ccc4n(S(=O)(=O)c4ccc(OC)cc4)c13)C(=O)N(C)C2,i,nt,i,i,nt,i
CCC(C)N(C(=O)Cn1nnc(-c2ccc(Cl)cc2)n1)C1CCS(=O)(=O)C1 (stereo not drawn),i,i,i,i,i,i
Cn1nc(C(F)(F)F)c(C#N)c1N1CCN(c2ccccn2)CC1,i,i,i,i,i,22.9
Cc1ccc(N(C(=O)C2CCC(=O)N2)C2(C(=O)NC3CCCC3)CCCCC2)cc1 (stereo not drawn),i,i,i,i,i,78
OC[C@@H]1[C@@H](c2ccc(F)cc2)C(c2ccccc2)=NN1c1ccccc1,i,i,i,i,nt,i
CC(C)CCn1c(SCC(=O)NC2CCS(=O)(=O)C2)nc2cc(Cl)ccc2c1=O (stereo not drawn),i,i,i,i,i,i
CCCC(C(=O)NC1CCCC1)N(CC1CCCO1)C(=O)CNS(=O)(=O)c1ccc(F)cc1 (stereo not drawn),i,i,i,i,i,i
COC(=O)C1CCCCN1C(=O)c1cc(COc2cccc3cnccc23)on1 (stereo not drawn),i,i,i,i,+,i
Cc1cc(N2CCN(C(=O)OC(C)(C)C)C[C@H]2C)ccc1N1CCN(Cc2ccccc2)[C@@H](C)C1,i,nt,i,i,nt,i
COc1ccc(C(=O)c2nccc3cc(OC)c(OC)cc23)cc1OC,nt,14,nt,nt,i,nt
N=C1C(=O)OCC1c1ccccc1NC(=O)c1ccc(F)cc1 (stereo not drawn),i,i,i,i,i,51
O=C1CCC[C@@H]2C=C[C@H](c3ccc(Br)cc3)[C@H]3CCN1[C@@H]32,i,nt,i,i,i,i
COc1ccccc1C(C)NCC(=O)NCC(=O)Nc1ccc(F)c(F)c1F (stereo not drawn),i,i,i,i,i,i
Cc1noc(C)c1COc1ccccc1C(=O)NC(C)c1ccc(Cl)cc1 (stereo not drawn),i,i,i,i,i,32
COCc1c(C(=O)OCC(=O)c2ccc[nH]2)oc2ccccc12,i,i,i,i,i,i
CC(C)CCC(CCNCc1ccccn1)c1ccc(Cl)cc1 (stereo not drawn),15,i,i,i,i,i
O=C(NCC(c1cccs1)N1CCOCC1)c1ccc([N+](=O)[O-])cc1 (stereo not drawn),i,i,i,i,i,25
CC(C)(C)N1C(=O)Cc2c1nc(N)c1c(N)nc(N3CCCCC3CO)c(C#N)c21 (stereo not drawn),nt,20.1,nt,nt,i,nt
Cc1cccc(C)c1OCC(=O)N/N=C/c1cc2c(cc1[N+](=O)[O-])OCO2,i,i,i,i,i,i
O=C(Cc1cccs1)N(c1ccc(F)cc1)C1(C(=O)NC2CCCCC2)CCCC1,i,i,i,i,i,27
O=C(Nc1ccc2nc(-c3ccccc3)[nH]c2c1)c1ccco1,i,i,i,i,nt,i
SMILES,LEDGF integ inh,Rin1-Abl PPI inh,proKLK7 act,MBD2 inh,Neddylation inh,UHRF1 MBD2 ctr
O=S1(=O)C=CCN1Cc1cn(Cc2ccc(Cl)cc2)nn1,i,nt,i,i,nt,i
Cc1ccc(S(=O)(=O)/N=C2\C=C(NS(=O)(=O)c3ccccc3)C(=O)c3ccccc32)cc1,16,i,i,i,i,i
Cc1ccc(S(=O)(=O)N(C)C[C@@H]2Oc3ncc(C#CCC(C)C)cc3C(=O)N([C@H](C)CO)C[C@H]2C)cc1,i,i,i,i,i,23
CC(C)C(=O)NC(=S)Nc1sc2c(c1C(N)=O)CCCC2,i,i,i,i,i,50
Cc1cccc2nc3ccccc3cc12,i,i,i,i,+,i
CN(C)S(=O)(=O)c1ccc(Cl)c(C(=O)Nc2nc3ccccc3[nH]2)c1,i,i,i,i,i,39
COc1ccc(/C=C/C(=O)NCCCNC(=O)/C=C/c2ccc(OC)c(OC)c2)cc1OC,i,i,i,i,i,i
COc1cccc(/C=N\NC(C)=O)c1OC/C=C/c1ccccc1,i,i,i,i,i,i
CC(Oc1ccc(Br)cc1)C(=O)N(C)CC(=O)Nc1ccc(N2CCOCC2)cc1 (stereo not drawn),i,i,i,i,i,i
COC(=O)CC1NCCc2cc(OC)c(OC)cc21 (stereo not drawn),i,i,i,i,i,33

# Source: PubChem BioAssay (several laboratories)
